In PubChem BioAssay (NCATS):
Inconclusive results are not listed. Activity calls are given as the source filed them. Calls follow the shape of the dose curve; as a rule, active = well fitted curve in the direction sought with a large enough effect; inconclusive = small, poorly fitted or top-dose-only effect, or another doubt; inactive = no such curve, though single readings can be large; an effect the other way counts as inactive or inconclusive.

Experiments:
MCC-13 = experiment: qHTS assay to identify novel small-molecules to repurpose for Merkel cell carcinoma treatment (AID 1296009); details: MCC and control cell lines, CellTiter-Glo viability, 72 h; series mostly up to 46 µM; also: nearly all actives have a fitted effect of over 60% in size
Method in brief: (§1)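 After compound transfer in DMSO, plates were kept 72 hr at 37 degree celsius. Luminescent ATP signal from CellTiter-Glo served as viability measure, normalized against DMSO and no-cell controls.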

MCC-26 = experiment: as above; details: MCC and control cell lines, CellTiter-Glo viability, 72 h; series mostly up to 46 µM
Method in brief: as §1

MKL-1 = experiment: as above; details: MCC and control cell lines, CellTiter-Glo viability, 72 h; series mostly up to 46 µM
Method in brief: as §1

MKL-2 = experiment: as above; details: MCC and control cell lines, CellTiter-Glo viability, 72 h; series mostly up to 46 µM
Method in brief: as §1

UISO = experiment: as above; details: MCC and control cell lines, CellTiter-Glo viability, 72 h; series mostly up to 46 µM
Method in brief: as §1

WaGa = experiment: as above; details: MCC and control cell lines, CellTiter-Glo viability, 72 h; series mostly up to 46 µM
Method in brief: as §1

C33A = experiment: Primary qHTS to identify gynecologic anti-cancer compounds using libraries of approved drugs and bioactive compounds (AID 1345084); details: Gynecologic cancer cell panel viability, ATPlite luminescence, 48 h; series mostly up to 57.5 µM; also: nearly all actives have a fitted effect of over 55% in size
Method in brief: (§2)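 ATP-based viability (ATPlite), 1,000 cells/well, 16 h pre-incubation, 48 h compound at 37 C, 5% CO2, 15 min RT before read.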

CAOV3 = experiment: as above; details: Gynecologic cancer cell panel viability, ATPlite luminescence, 48 h; series mostly up to 57.5 µM
Method in brief: as §2

CASKI = experiment: as above; details: Gynecologic cancer cell panel viability, ATPlite luminescence, 48 h; series mostly up to 57.5 µM
Method in brief: as §2

Es-2 = experiment: as above; details: Gynecologic cancer cell panel viability, ATPlite luminescence, 48 h; series mostly up to 57.5 µM
Method in brief: as §2

HeLa = experiment: as above; details: Gynecologic cancer cell panel viability, ATPlite luminescence, 48 h; series mostly up to 57.5 µM
Method in brief: as §2

Hek293T = experiment: as above; details: Gynecologic cancer cell panel viability, ATPlite luminescence, 48 h, control line for the selectivity index; series mostly up to 57.5 µM
Method in brief: as §2

JEG-3 = experiment: as above; details: Gynecologic cancer cell panel viability, ATPlite luminescence, 48 h; series mostly up to 57.5 µM
Method in brief: as §2

OV90 = experiment: as above; details: Gynecologic cancer cell panel viability, ATPlite luminescence, 48 h; series mostly up to 57.5 µM
Method in brief: as §2

PA-1 = experiment: as above; details: Gynecologic cancer cell panel viability, ATPlite luminescence, 48 h; series mostly up to 57.5 µM
Method in brief: as §2

SKOV3 = experiment: as above; details: Gynecologic cancer cell panel viability, ATPlite luminescence, 48 h; series mostly up to 57.5 µM
Method in brief: as §2

Tov-21-G = experiment: as above; details: Gynecologic cancer cell panel viability, ATPlite luminescence, 48 h; series mostly up to 57.5 µM
Method in brief: as §2

NIH3T3 = experiment: qHTS assay to identify novel small-molecules to repurpose for Merkel cell carcinoma treatment (AID 1296009); details: MCC and control cell lines, CellTiter-Glo viability, 72 h; at 44.8 µM (top of the series) unless noted; also: nearly all actives have a fitted effect of over 60% in size
Method in brief: as §1

Measured: Potency

N#Cc1cc(NC(=O)C(=O)O)c(Cl)c(NC(=O)C(=O)O)c1
inactive: MCC-13 | MCC-26 | MKL-1 | MKL-2 | UISO | WaGa | C33A | CAOV3 | CASKI | Es-2 | HeLa | Hek293T | JEG-3 | OV90 | PA-1 | SKOV3 | Tov-21-G

CCOC(=O)[C@H](CCc1ccccc1)N[C@@H](C)C(=O)N(CC(=O)O)C1Cc2ccccc2C1
inactive: MCC-13 | MCC-26 | MKL-1 | MKL-2 | UISO | WaGa | C33A | CAOV3 | CASKI | Es-2 | HeLa | Hek293T | JEG-3 | OV90 | PA-1 | SKOV3 | Tov-21-G

Cc1ccc2c(Cl)cc(Cl)c(O)c2n1
inactive: MCC-13 | MCC-26 | MKL-1 | MKL-2 | UISO | WaGa | C33A | CAOV3 | CASKI | Es-2 | HeLa | Hek293T | JEG-3 | OV90 | PA-1 | SKOV3 | Tov-21-G

CC1c2ccccc2CN1NC(=O)c1ccc(Cl)c(S(N)(=O)=O)c1 (stereo not drawn)
inactive: MCC-13 | MCC-26 | MKL-1 | MKL-2 | UISO | WaGa | C33A | CAOV3 | CASKI | Es-2 | HeLa | Hek293T | JEG-3 | OV90 | PA-1 | SKOV3 | Tov-21-G

O=C(O)CCCC[C@@H]1SC[C@@H]2NC(=O)N[C@@H]21
inactive: MCC-13 | MCC-26 | MKL-1 | MKL-2 | UISO | WaGa | C33A | CAOV3 | CASKI | Es-2 | HeLa | Hek293T | JEG-3 | OV90 | PA-1 | SKOV3 | Tov-21-G

CN(CC1(C)CCCO1)S(=O)(=O)c1ccc(Cl)c(S(N)(=O)=O)c1 (stereo not drawn)
inactive: MCC-13 | MCC-26 | MKL-1 | MKL-2 | UISO | WaGa | C33A | CAOV3 | CASKI | Es-2 | HeLa | Hek293T | JEG-3 | OV90 | PA-1 | SKOV3 | Tov-21-G

CCCc1ccc(OCC(=O)N2CCN(C(=O)COc3ccc(CCC)cc3OC)CC2)c(OC)c1
inactive: MCC-13 | MCC-26 | MKL-1 | MKL-2 | UISO | WaGa | C33A | CAOV3 | CASKI | Es-2 | HeLa | Hek293T | JEG-3 | OV90 | PA-1 | SKOV3 | Tov-21-G

CC(C)(C)c1ccc(C(=O)CCCCl)cc1
inactive: MCC-13 | MCC-26 | MKL-1 | MKL-2 | NIH3T3 | UISO | WaGa | C33A | CAOV3 | CASKI | Es-2 | Hek293T | JEG-3 | OV90 | PA-1 | SKOV3 | Tov-21-G

C[C@H]1C[C@H]2[C@@H]3CCC4=CC(=O)C=C[C@]4(C)[C@H]3C(=O)C[C@]2(C)[C@@]1(O)C(=O)CO
inactive: MCC-13 | MCC-26 | MKL-1 | MKL-2 | NIH3T3 | UISO | WaGa | C33A | CASKI | Es-2 | HeLa | Hek293T | JEG-3 | PA-1 | SKOV3 | Tov-21-G

CCCCOC(=O)CCCCCCCCC(=O)OCCCC
inactive: MCC-13 | MCC-26 | MKL-1 | MKL-2 | NIH3T3 | UISO | WaGa | C33A | CASKI | Es-2 | HeLa | Hek293T | JEG-3 | OV90 | PA-1 | SKOV3 | Tov-21-G

CO/N=C(/C(=O)N[C@@H]1C(=O)N2C(C(=O)O)=C(Cn3nnc(C)n3)CS[C@H]12)c1csc(N)n1
inactive: MCC-13 | MCC-26 | MKL-1 | MKL-2 | UISO | WaGa | C33A | CAOV3 | CASKI | Es-2 | HeLa | Hek293T | JEG-3 | OV90 | PA-1 | SKOV3 | Tov-21-G

CCCCCCCCCCCCCCCCCCN(C)C
inactive: MCC-13 | MCC-26 | MKL-1 | MKL-2 | UISO | WaGa | C33A | CAOV3 | CASKI | Es-2 | HeLa | Hek293T | JEG-3 | OV90 | PA-1 | SKOV3 | Tov-21-G

CC(=O)OCC(=O)Nc1cc(C#N)cc(NC(=O)COC(C)=O)c1Cl
inactive: MCC-13 | MCC-26 | MKL-1 | MKL-2 | UISO | WaGa | C33A | CAOV3 | CASKI | Es-2 | HeLa | Hek293T | JEG-3 | OV90 | PA-1 | SKOV3 | Tov-21-G

O=C(O)CCC(=O)OC[C@@H](NC(=O)C(Cl)Cl)[C@H](O)c1ccc([N+](=O)[O-])cc1
inactive: MCC-13 | MCC-26 | MKL-1 | MKL-2 | UISO | WaGa | C33A | CAOV3 | CASKI | Es-2 | HeLa | Hek293T | JEG-3 | OV90 | PA-1 | SKOV3 | Tov-21-G

CCOC(=O)c1ccc(NC(=O)CN2CCCCC2)cc1
inactive: MCC-13 | MCC-26 | MKL-1 | MKL-2 | NIH3T3 | UISO | WaGa | C33A | CASKI | Es-2 | HeLa | Hek293T | JEG-3 | OV90 | PA-1 | Tov-21-G
